In all, about 1,400 compounds went through this assay and about 560 (40%) were called active.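 How the source made its calls: active means mean inhibition over duplicate tests at 10 µM above 50%; inactive means the rest.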 The set was probably picked from earlier hits. The list shows a part of the results.
Assay: ASC/caspase-1 reporter retest in S. cerevisiae at one dose, specificity check for NALP1 project (AID 488857)
Details: S. cerevisiae ASC/Caspase-1, beta-galactosidase luminescence, 24 h; at 10 µM; active compounds read high

inhibition, inactive:
COc1ccc(OCC#CCNC(C)(C)C)cc1 30.3%
CC12CCC(C(=O)O)(C/C1=N\O)C2(C)C (centres undefined) 21%
Fc1ccc(Nc2ccnc(Nc3ccc(F)cc3)n2)cc1 46.8%
CNc1ccccc(-c2ccc3ccccc3n2)c1=O 39.4%
C1=CC2CC1CC2CN1CCN(Cc2ccccc2)CC1 (centres undefined) 48.8%
COc1ccc(-c2[nH]ncc2CN2CCC(OCc3ccccn3)CC2)c(F)c1 21.9%
COc1ccc(CN2CCNC(=O)C2CC(=O)N(Cc2nccn2C)C(C)C)c(OC)c1 (centres undefined) 26.1%
CCOC(=O)C1=C(O)c2ccccc2C(=O)/C1=C\c1ccc(C)cc1 24.1%
CCCCC(=O)Nc1ccc(C(=O)NNC(=S)NC(=O)c2ccco2)cc1 30.9%
CN(C)c1ccc(/C=N/NC(=O)c2nnn(-c3nonc3N)c2CN(C)c2ccccc2)cc1 20.1%
Cc1ccc2cc(CN(Cc3ccco3)C(=O)NC3CCCCC3)c(=O)[nH]c2c1C 42.8%
O=C(N/N=C/c1cc2c3c(c1O)CCCN3CCC2)c1ccccc1O 34.8%
Cc1nc([N+](=O)[O-])c(Br)n1CC(=O)c1ccc(Cl)cc1 37.6%
COc1ccc(-c2noc(CCC(=O)N3CCC(C)CC3)n2)cc1 47.6%
CCN(c1cccc(C)c1)S(=O)(=O)c1cccc(C(=O)O)c1 32.3%
Cc1n[nH]c(C)c1S(=O)(=O)N1CCN(C2CCCCC2)CC1 32.4%
CCOC(=O)c1c(C)c(C(=O)NCCCOC(C)C)c(C)n1C 26.7%
NC(=O)C1(N2CCCCC2)CCN(Cc2nc(-c3cccs3)no2)CC1 24.1%
COc1ccc(CCNC(=O)C2CCN(S(=O)(=O)c3ccc(Cl)cc3)CC2)cc1OC 23.4%
OC(COCc1ccc2c(c1)OCO2)CN1CCN(Cc2ccccc2)CC1 (centres undefined) 35.2%
CC1CCN(Cc2ccc(-c3nn[nH]n3)cc2)CC1 39.5%
CC(=O)N1CC[n+]2c(-c3ccc(Cl)cc3Cl)csc21 23.9%
O=C(O)C1(c2ccccc2)CCN(S(=O)(=O)c2ccc(Br)cc2)CC1 29.4%
CN(CC(=O)NC(=O)NCc1ccccc1)Cc1cccc(Cl)c1Cl 43.1%
COc1ccccc1NC(=O)Nc1ccc2c(c1)nnn2C 25.1%
Clc1ccc(SCCCCN2CCOCC2)cc1 36.5%
CC(C)Oc1ccc(NC(=O)CCC(=O)O)cc1 28.5%
CCOC(=O)N1CCN(CC(O)COc2ccccc2C(C)(C)C)CC1 (centres undefined) 44.2%
CC(C)Oc1ccc(Cc2cnc(N)nc2N)cc1 48%
O=C(CNC(c1ccccc1)c1ccccc1)Nc1c(F)cccc1F 39.8%
CCOc1ccc(NC2=C(OC)C(=O)c3ccccc3C2=O)cc1 44.1%
Cc1ncc(S(=O)(=O)c2ccccc2)c(-c2ccccc2Cl)n1 7.65%
O=C(CN1CCOCC1)Nc1ccccc1Sc1ccc(Cl)cc1 28.6%
COc1ccc(OC)c(S(=O)(=O)Nc2ccc(O)c3ccccc23)c1 28.8%
COC(=O)CSC1=C(C#N)C(=O)NC(c2ccccc2)S1 (centres undefined) 39.5%
C=C(C)C1CC=C(C)/C(=N/NC(=O)c2ccoc2C)C1 (centres undefined) 36.6%
c1csc(CNc2nc3ccccc3n2CCN2CCOCC2)c1 35.6%
CC1CN(C(=O)Nc2ccc3c(c2)OCO3)CC(C)O1 (centres undefined) 27.1%
CC(=O)c1ccc(S(=O)(=O)N2CCCC2)cc1 46.1%
CCOC(=O)C(=O)C1=C(N2CCOCC2)/C(=C\c2ccc(F)cc2)CC1 36.2%
Nc1c(C(=O)NCc2ccc3c(c2)OCO3)nnn1-c1ccc(OC(F)(F)F)cc1 48.9%
O=C1c2ccccc2-c2cccc(NS(=O)(=O)c3ccc(C(F)(F)F)cc3)c21 36.2%
COC(=O)c1ccc(C(=O)OC)c(NC(=O)COC(=O)C2CCCCC2)c1 35.8%
CCN1CCN(C(=O)N[C@@H](C(=O)N[C@@H]2C(=O)N3[C@@H]2SC(C)(C)[C@@H]3C(=O)O)c2ccccc2)C(=O)C1=O 39.1%
CC1CCN(CCOc2cccc(Br)c2)CC1 43.1%
C=C1SC(Nc2c(C)cccc2C)=NC12CCCCC2 47.3%
Cn1c(=O)c2c(nc(Sc3ncccn3)n2Cc2ccccc2Cl)n(C)c1=O 26.6%
O=C(NC1CCCC1)C(c1ccccn1)N(C(=O)c1csnn1)C1CC1 (centres undefined) 32.6%
COc1ccccc1NS(=O)(=O)c1ccc(NC(=O)Cc2cccs2)cc1 33.9%
O=C(Cc1ccc(-n2c(=O)[nH]c3ccccc3c2=O)cc1)N1CCN(c2ccccc2)CC1 17.4%
CC1CCCC/C1=N\Nc1ccc(S(N)(=O)=O)cc1[N+](=O)[O-] (centres undefined) 25.7%
COCC(=O)n1nc(-c2ccc(Cl)cc2)nc1NCc1ccc(F)cc1 36.2%
Cc1ccc(S(=O)(=O)N(C(=O)c2ccncc2)c2ccc(OC(=O)c3ccncc3)c3ccccc23)cc1 26.1%
CCOC(=O)c1nnc(-c2ccc(C)cc2)nc1Sc1ccc(Cl)cc1 29.1%
Cc1ccc(-n2nnnc2C(Cl)c2nnnn2-c2ccc(C)cc2)cc1 40.1%
COc1cc2ccccc2c2c1CCCC2=O 30%
COC(=O)Nc1nc(C)c(C(=O)c2ccccc2)s1 47.8%
c1ccc(-c2c(-c3ccccc3)n(Cc3ccco3)c3ncnc(NCCCn4ccnc4)c23)cc1 46.7%
Cc1cc(C)c(S(=O)(=O)N(CC(=O)O)CC(=O)O)c(C)c1 46%
CCOCCCNCc1ccc(OCc2ccccc2Cl)cc1 45.9%
Cc1sc(NC(=O)c2cc3ccccc3oc2=O)c(C(=O)OC(C)C)c1-c1ccccc1 36%
Cc1csc(NC(=O)CCc2ccc(S(=O)(=O)N3CCOCC3)cc2)n1 40.8%
CC1(C)CC(=O)c2c(-c3cccs3)n[nH]c2C1 44.1%

inhibition, active:
CSc1cc(N2CCOCC2)nc(-c2ccccc2Cl)n1 74.1%
COc1cc(C=O)ccc1Oc1nnnn1-c1ccccc1 52.9%
CSc1ccc2c(c1)N(CCC1CCCCN1C)c1ccccc1S2 (centres undefined) 81.8%
COc1ccc(-c2nc(CCNC(=O)c3cccs3)cs2)cc1 54.7%
O=S(=O)(c1ccc(Br)cc1)N1CCCN(Cc2cccc(F)c2)CC1 61.5%
Cc1ccc(Nc2nc(N)c([N+](=O)[O-])c(NCc3ccco3)n2)cc1C 60.8%
CN(c1ccccc1)c1ccc(/C=C/[N+](=O)[O-])cc1 96.7%
COC(=O)c1ccc(NC(=O)c2ccccc2N(C)S(=O)(=O)c2ccccc2)cc1 55.2%
CC(=O)c1ccc(NC(=O)/C=C/c2ccc(C)cc2)cc1 60.4%
Cc1cccc(OCCCSc2nc3ccc(C)cc3[nH]2)c1 83.2%
CCOC(=O)c1c(-c2ccccc2)nc2ccccn12 99.1%
Cc1cc(C)cc(N2C(=O)CC(Sc3ncn[nH]3)C2=O)c1 (centres undefined) 63.5%
O=C1C(Cl)=C(N2CCN(c3ccccc3[N+](=O)[O-])CC2)C(=O)c2ccccc21 68.8%
CCCOc1ccccc1NC(=O)/C=C/C(N)=O 58%
Cc1nc2cc(C(=O)NCc3ccc4c(c3)OCO4)ccc2n1-c1ccc(Br)cc1 58.9%
Cc1[nH]n(-c2ccccc2)c(=O)c1C(C[N+](=O)[O-])c1ccc(Cl)cc1 (centres undefined) 87.4%
c1csc(C2Nc3ccccc3-c3nc4ccccc4n32)c1 (centres undefined) 64.8%
N#Cc1ccc(NC(=O)Nc2ccc(Cl)cc2)cc1 96.4%
CC(NCCC(c1ccccc1)c1ccccc1)c1ccccc1 (centres undefined) 50.4%
Cc1cc(C)cc(-n2nnc(C(=O)NCc3ccccc3)c2N)c1 53.6%
CS/C(=N\S(=O)(=O)c1cccs1)Nc1ccc(Br)cc1F 68.3%
CCOC(=O)C1CCN(C(=O)c2cc3cc4cc(OC)ccc4nc3o2)CC1 52%
CCCCCOc1ccc(Br)cc1CSC(=N)N 59%
Cc1c(Cl)cccc1NC(=O)c1cccc(OC(F)F)c1 68.8%
Cc1ccc(C(=O)Nc2ccc3nc(C)sc3c2)s1 87.8%
Cc1ccccc1OCCCSc1nc2ccccc2[nH]1 75%
C=CCNC(=O)/C(C#N)=C/c1c(C)nn(-c2ccccc2)c1Cl 69.8%
Cc1ccc(C(=O)c2no[n+]([O-])c2C(=O)c2ccc(C)cc2)cc1 77.2%
CCOC(=O)C(=Cc1cc(=O)c(OC)co1)C(=O)OCC 85.2%
COc1ccccc1OCCN1CSC(=S)N(C)C1 54.5%
COc1ccc(N=c2cc(-c3ccc(OC)cc3)oc3ccccc23)cc1 54.5%
COCCN(CCOC)c1ncnc2c1cnn2-c1ccc(Cl)cc1 69.3%
O=C(Nc1ccccc1)Nc1ccc(Br)cc1F 73.9%
Cc1ccc(OCCCCN2CCCCC2)c(Br)c1 62.1%
CN(C)c1ccc(/C=C/c2ccc3ccccc3[n+]2C)cc1 96.8%
CC(C)CN=C(NS(=O)(=O)c1ccccc1)C(Cl)(Cl)Cl 51.1%
O=C(COC(=O)Cc1c(F)cccc1Cl)NCCC1=CCCCC1 61.6%
CCCCCCCCCCCCCCCC[n+]1ccc(C(N)=O)cc1 80.4%
C/C(=N/Nc1ccc([N+](=O)[O-])cc1)c1ccc(C)cc1C 50.2%
C#CCN(C)CCCOc1ccc(Cl)cc1Cl 54%
CCCc1ccc(-c2c(C)sc(N)c2C#N)cc1 51.2%

— PubChem BioAssay AID488857 (Sanford-Burnham Center for Chemical Genomics, 2010)
